Data: PubChem BioAssay AID1578 (Sanford-Burnham Center for Chemical Genomics, 2009)
The whole screen tested about 290,000 compounds, of which about 3,000 (1%) were called active. Cut-off read from the data, not from the text of the source: active = inhibition mostly above about 36% (no sharp cut-off); inactive = mostly below about 34%. This excerpt belongs to a sample that is enriched for actives.

Assay: NOD1 signaling inhibitors, primary screen, cell-based, luminescence, uHTS (AID 1578);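 note: HEK-293T reporter cells stimulated with the NOD1 agonist gamma-tri-DAP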
Conditions: NOD1-driven NF-kB luciferase reporter cells, at 4 µM, hits give high values

Structure (SMILES) | inhibition
O=C(Cc1ccc([N+](=O)[O-])cc1)N1CCN=C1SCc1ccccc1 | -5% (inactive)
CC(=O)Nc1cccc(C(=O)/C=C/c2ccc(F)cc2)c1 | -34.5% (inactive)
Cc1ccc(Cn2nc(C)c(NC(=O)CCCn3nc([N+](=O)[O-])c(Cl)c3C)c2C)cc1 | -25.5% (inactive)
CCCN1C=CC(=C2C(=O)c3ccccc3C2=O)C=C1 | 97.9% (inactive)
CCOc1ccc(NC(=O)NC(C)CC)cc1 (centres undefined) | 31.5% (active)
COc1ccc(C(=O)C2CCCN(Cc3ccc4nonc4c3)C2)cc1OC (centres undefined) | -4.5% (inactive)
Cc1ccc(C(=O)NS(=O)(=O)c2ccc(N=NN(C)C)cc2)cc1 | 46.6% (active)
O=C(NCc1ccco1)c1ccc(Cl)c(S(=O)(=O)Nc2ccccc2)c1 | -15% (inactive)
O=C(c1cccc(F)c1)N1C2C=CC(C2)C1(C(F)(F)F)C(F)(F)F (centres undefined) | 23% (inactive)
O=C(OCc1nc2ccccc2s1)c1ccc([N+](=O)[O-])o1 | -43.7% (inactive)
COC(CNC(=O)c1cn(C)c2ccc(S(=O)(=O)N(C)C3CCCCC3)cc2c1=O)OC | -18.2% (inactive)
NS(=O)(=O)c1ccc(NC(=S)NCc2ccc(Cl)cc2)cc1 | 4.1% (inactive)
Cc1ccc2c(c1)Oc1ccc([N+](=O)[O-])cc1C(=O)N2 | -16.6% (inactive)
CCn1c(SCC(=O)N/N=C(\C)c2ccncc2)nnc1-c1ccc(C)cc1 | -7.3% (inactive)
O=C(COC(=O)c1ccccc1Br)NCc1ccccc1 | -32% (inactive)
COc1ccc(S(=O)(=O)N2CCC(C(=O)N[C@@H](C)C(=O)NCc3cccc(OC)c3)CC2)cc1 | -4.9% (inactive)
O=C(Cc1ccc(F)cc1)Nc1nccs1 | -24.2% (inactive)
NC(=O)c1ccccc1NC(=O)c1ccccc1S(=O)(=O)c1ccccc1[N+](=O)[O-] | -18.3% (inactive)
O=C(Nc1ccc(O)cc1)/C(=C\C=C\c1ccccc1)NC(=O)c1ccccc1 | -13.3% (inactive)
COc1ccc(OCc2cccc(C(=O)O)c2)cc1 | 102% (active)
CCOc1cc(C2NC(=O)NC(c3ccccc3)=C2C(C)=O)ccc1OCC(N)=O (centres undefined) | 14.5% (inactive)
CCC1Oc2ccc(C)cc2N(CC(=O)N(Cc2cccnc2)Cc2ccc(C)o2)C1=O (centres undefined) | -12.7% (inactive)
O=C1/C(=C/c2cccs2)COc2ccccc21 | -19% (inactive)
C=CCNc1nc(C(=O)OCC(=O)c2ccc(C)c([N+](=O)[O-])c2)cs1 | -31.1% (inactive)
Cc1nc2ccccn2c1-c1ccnc(SCc2ccc(Cl)cc2)n1 | 37.7% (active)

Structure (SMILES) | inhibition
Cc1cc(C)c2c(N)c(C(=O)c3ccc(Cl)cc3)sc2n1 | 6.3% (inactive)
CCCCCc1ccc(-c2ccc(/C=C/C(=O)O)cc2)nc1 | -27.7% (inactive)
CC1(C)CN(c2cccc(Br)c2)C1=O | -15.6% (inactive)
CC(C)Cc1nnc(NC(=O)CCC(=O)NC2CCCC2)s1 | -20.3% (inactive)
CCn1c(CC(=O)Nc2ccc(OC)cc2)nnc1SCC(=O)N1CCOCC1 | -21.2% (inactive)
COc1ccc(-c2csc3ncnc(Cl)c23)cc1 | -16.4% (inactive)
O=C(N/N=C/c1ccc(-c2ccccc2)o1)c1ccccc1O | -1.6% (inactive)
COc1ccc(C(=O)NC2CC(C)(C)Cc3c2cnn3-c2ccccc2)cc1OC (centres undefined) | 0.2% (inactive)
Cc1ccc(-c2onc3ccc(Cl)cc23)cc1 | -3.6% (inactive)
COc1ccc(N2CCN(C(=O)NC(=O)c3ccc(Cl)cc3)CC2)cc1 | -13.4% (inactive)
O=C(CCc1nc2ccccc2c(=O)[nH]1)Nc1ccc(F)cc1 | -23.2% (inactive)
COC(=O)c1cn(NC(=O)c2cnccn2)c(=O)c2ccccc12 | 3% (inactive)
Clc1ccc(-n2nnc(-c3cccnc3)n2)cc1Cl | -12.2% (inactive)
Cc1ccc(C(=O)c2ccc([N+](=O)[O-])cc2)c(C)c1 | -4.2% (inactive)
CCCCN(CCCC)c1ncnc2nc[nH]c12 | 84.5% (active)
COc1ccc(-c2nc(CSCC(=O)NC3CCN(Cc4ccccc4)CC3)c(C)o2)cc1OC | -11.6% (inactive)
Cc1csc(NC(=O)c2ccc(N3CCCC3=O)cc2)n1 | 39.5% (active)
COc1cccc(/C=C(/C#N)c2ccc(Cl)cc2)c1OCc1cccc(C(=O)O)c1 | 14.4% (inactive)
O=C(Nc1ccc(N2CCCCCC2)cc1)c1ccccc1Cl | -33.9% (inactive)
Cc1noc2ncnc(N3CCCC3)c12 | -13.8% (inactive)
COc1ccc(C(=O)NCS(=O)(=O)c2ccc(C)cc2)cc1 | 7.7% (inactive)
CC(=O)N1CCN(CC(=O)Nc2ccc([N+](=O)[O-])cc2Br)CC1 | -29.7% (inactive)
Cc1ccc(-c2cn(-c3ccccc3)c(=S)[nH]2)cc1C | 23.4% (active)
CCOC(=O)Cc1ccc(NC(=O)c2ccc([N+](=O)[O-])cc2)cc1 | -35.6% (inactive)
COc1ccc2[nH]cc(/C=N/NS(=O)(=O)c3ccc(C)cc3)c2c1 | 44% (active)

Structure (SMILES) | inhibition
COc1ccc(CNc2ccc(S(N)(=O)=O)cc2)cc1 | 2.2% (inactive)
CCc1ccccc1NC(=O)CCc1c(C)nn(-c2ccc(N3CCOCC3)nn2)c1C | 20.1% (inactive)
CCOc1cccc(CNc2ccc(O)cc2)c1OCc1ccc(Cl)cc1 | 22.1% (inactive)
Cc1csc(=S)n1-c1ccccc1 | 5.1% (inactive)
Cc1cc(C)cc(N(C(C)C(=O)NCCC2=CCCCC2)S(C)(=O)=O)c1 (centres undefined) | 15% (inactive)
O=C(COC(=O)Cc1ccc(Cl)cc1)Nc1c(F)cccc1F | -44% (inactive)
COCCN(Cc1cc2cc(C)ccc2n2nnnc12)C(=S)Nc1ccccc1C | 52.2% (active)
Cc1cc(C)n2nc(C(=O)Nc3c(C)nn(Cc4ccc(F)cc4)c3C)cc2n1 | -36.9% (inactive)
Cc1ccc(Cn2ccnc2SCC(=O)NC2CCCC2)cc1 | 51.4% (active)
CC(C)Oc1cccc(C(=O)C2CCCN(Cc3ccc4nonc4c3)C2)c1 (centres undefined) | 55.2% (active)
O=C(Nc1ccc(Cl)c(Cl)c1)Nc1nnc(-c2ccncc2)s1 | -26.4% (inactive)
Cc1cc(NC(=O)CN(C)C)c([N+](=O)[O-])cc1C | -1.4% (inactive)
CCOc1ccccc1N(C)S(=O)(=O)c1ccc2c(c1)N(C(C)=O)CCO2 | 5.2% (inactive)
COc1cc(C2NC(=O)NC(C)=C2C(C)=O)ccc1O (centres undefined) | 7.8% (inactive)
O=C(Cc1sc(-c2ccccc2Cl)nc1-c1ccccc1)Nc1ccccc1 | -49.4% (inactive)
CC1CCCN(CC(=O)Nc2ccc(S(=O)(=O)N3CCCCCC3)cc2)C1 (centres undefined) | -8.7% (inactive)
Cc1ccc2nc(NC(=O)COC(=O)c3ccccn3)sc2c1 | -22% (inactive)
CC(Oc1ccccc1)c1ccnc2nc(/N=C/N(C)C)nn12 (centres undefined) | -24.9% (inactive)
Cc1ccc(C)c(OCC(=O)Nc2nc3ccc([N+](=O)[O-])cc3s2)c1 | -16.9% (inactive)
CC1=NN(c2ccccc2)C(=O)C1=C(C)C | -15.5% (inactive)
COc1ccccc1C(=O)CSc1n[nH]c(N)n1 | 65.9% (active)
CCOC(=O)c1nn(-c2ccccc2)c2nnc(Cc3ccccc3)c(=O)n12 | 45.2% (inactive)
CCOc1ccc(Cl)cc1CNCCCSc1ncccn1 | 5.6% (inactive)
CS(=O)(=O)N1CCN(c2ccccc2NC(=S)NC(=O)c2ccccc2[N+](=O)[O-])CC1 | -7.4% (inactive)
O=C(NCC(=O)N(c1cccc(F)c1)C(C(=O)NC1CCCC1)c1ccco1)c1ccco1 (centres undefined) | -35.9% (inactive)

Structure (SMILES) | inhibition
Cc1cccc(OCC(=O)NNC(=O)CSc2ncc(C#N)c(N)n2)c1 | 98.2% (active)
CCOc1ccc2noc3c2c1C(=O)c1ccccc1-3 | -12.5% (inactive)
CCOc1ccc(C2C(C(=O)c3ccco3)=C(O)C(=O)N2CCN2CCOCC2)cc1 (centres undefined) | 8.2% (inactive)
O=C(C#Cc1ccccc1)c1cccc([N+](=O)[O-])c1 | 79.8% (active)
O=C(c1ccc(Br)cc1)N(c1ccccn1)C1CCCCC1 | -12.8% (inactive)
Cc1[nH]n(-c2ccccc2)c(=O)c1C=NCCc1ccccc1 | -43.1% (inactive)
COc1ccc(CNC(=S)Nc2ccccc2-c2ccccc2)cc1 | -26.8% (inactive)
COc1ccc(CN(C)S(=O)(=O)c2nnc(NC(=O)c3cccc(OC)c3)s2)cc1 | 7.1% (inactive)
CCc1cc2c(=O)[nH]c(Cc3ccccc3)nc2s1 | 0.4% (inactive)
CN(C)C(=O)c1ccc(NS(=O)(=O)c2ccc3c(c2)OCCO3)cc1 | -34.8% (inactive)
CCOC(=O)CNc1cccc(C(F)(F)F)c1 | -35.5% (inactive)
Cc1ccc(-c2csc(N(C)C(=O)c3c(C)nn(-c4ccccc4)c3Cl)n2)cc1 | 33.6% (inactive)
COc1cccc(C(=O)Nc2ccc(Cl)c(C(F)(F)F)c2)c1 | -30.7% (inactive)
Cc1ccc(C(=O)c2cncc(Br)c2)cc1 | 48.9% (active)
CCOc1ccc2nc(SCC#N)c(C#N)cc2c1 | 68.2% (active)
C=CCn1c(=O)c2ccc(C(=O)NCc3ccccc3)cc2n(Cc2cccc(Cl)c2)c1=O | 61.7% (inactive)
COc1cc(C(=O)NCc2ccc(-c3nc4ccccc4s3)cc2)cc(OC)c1OC | -45% (inactive)
Cc1ccc(/C=C2\SC(=S)N(CCC(=O)NNC(=O)c3ccccc3O)C2=O)cc1 | -24.7% (inactive)
Cc1ccc(C(=O)COC(=O)CCC(=O)Nc2cc(Cl)ccc2Cl)cc1[N+](=O)[O-] | 7.9% (inactive)
Cc1c(C)c2ccc(O[C@@H]3O[C@H](CO)[C@H](O)[C@H](O)[C@H]3O)cc2oc1=O | -1% (inactive)
Cc1ccc(C(=O)N2CCN3C(=O)c4ccccc4C23c2ccc(Cl)cc2)cc1 (centres undefined) | -52.7% (inactive)
CCOC(=O)N1CCN(C(=S)Nc2ccc3nc(N4CCN(CC)CC4)cc(C)c3c2)CC1 | -21% (inactive)
Cc1cc(Cl)ccc1NC(=S)N1CCN(Cc2ccc3c(c2)OCO3)CC1 | 79.9% (active)
COc1ccccc1-c1cc(C(F)(F)F)nc(S(=O)(=O)CCCC(=O)Nc2cc(C)on2)n1 | 37% (inactive)
